Activity calls are given as the source filed them.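 How the source made its calls: active means mean inhibition above 46.5%, the solvent-only control mean plus 3 SD; inactive means the rest.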

The target in the assay is Nuclear receptor coactivator 2 (Homo sapiens) (UniProt Q15596). Briefly: inhibition of GAL4-SRC2 driven luciferase expression – cell-based, luminescence, HEK293, triplicate, confirmation (AID 652008).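 Further: 0% = DMSO-treated cells and 100% = Gossypol at 36 µM.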 The following applies: HEK293 GAL4-SRC2 luciferase reporter, at 8.9 µM, stronger effect = higher value.
Sequence of Nuclear receptor coactivator 2 (Homo sapiens) (Q15596 whole entry, looked up, the tested form may be a part): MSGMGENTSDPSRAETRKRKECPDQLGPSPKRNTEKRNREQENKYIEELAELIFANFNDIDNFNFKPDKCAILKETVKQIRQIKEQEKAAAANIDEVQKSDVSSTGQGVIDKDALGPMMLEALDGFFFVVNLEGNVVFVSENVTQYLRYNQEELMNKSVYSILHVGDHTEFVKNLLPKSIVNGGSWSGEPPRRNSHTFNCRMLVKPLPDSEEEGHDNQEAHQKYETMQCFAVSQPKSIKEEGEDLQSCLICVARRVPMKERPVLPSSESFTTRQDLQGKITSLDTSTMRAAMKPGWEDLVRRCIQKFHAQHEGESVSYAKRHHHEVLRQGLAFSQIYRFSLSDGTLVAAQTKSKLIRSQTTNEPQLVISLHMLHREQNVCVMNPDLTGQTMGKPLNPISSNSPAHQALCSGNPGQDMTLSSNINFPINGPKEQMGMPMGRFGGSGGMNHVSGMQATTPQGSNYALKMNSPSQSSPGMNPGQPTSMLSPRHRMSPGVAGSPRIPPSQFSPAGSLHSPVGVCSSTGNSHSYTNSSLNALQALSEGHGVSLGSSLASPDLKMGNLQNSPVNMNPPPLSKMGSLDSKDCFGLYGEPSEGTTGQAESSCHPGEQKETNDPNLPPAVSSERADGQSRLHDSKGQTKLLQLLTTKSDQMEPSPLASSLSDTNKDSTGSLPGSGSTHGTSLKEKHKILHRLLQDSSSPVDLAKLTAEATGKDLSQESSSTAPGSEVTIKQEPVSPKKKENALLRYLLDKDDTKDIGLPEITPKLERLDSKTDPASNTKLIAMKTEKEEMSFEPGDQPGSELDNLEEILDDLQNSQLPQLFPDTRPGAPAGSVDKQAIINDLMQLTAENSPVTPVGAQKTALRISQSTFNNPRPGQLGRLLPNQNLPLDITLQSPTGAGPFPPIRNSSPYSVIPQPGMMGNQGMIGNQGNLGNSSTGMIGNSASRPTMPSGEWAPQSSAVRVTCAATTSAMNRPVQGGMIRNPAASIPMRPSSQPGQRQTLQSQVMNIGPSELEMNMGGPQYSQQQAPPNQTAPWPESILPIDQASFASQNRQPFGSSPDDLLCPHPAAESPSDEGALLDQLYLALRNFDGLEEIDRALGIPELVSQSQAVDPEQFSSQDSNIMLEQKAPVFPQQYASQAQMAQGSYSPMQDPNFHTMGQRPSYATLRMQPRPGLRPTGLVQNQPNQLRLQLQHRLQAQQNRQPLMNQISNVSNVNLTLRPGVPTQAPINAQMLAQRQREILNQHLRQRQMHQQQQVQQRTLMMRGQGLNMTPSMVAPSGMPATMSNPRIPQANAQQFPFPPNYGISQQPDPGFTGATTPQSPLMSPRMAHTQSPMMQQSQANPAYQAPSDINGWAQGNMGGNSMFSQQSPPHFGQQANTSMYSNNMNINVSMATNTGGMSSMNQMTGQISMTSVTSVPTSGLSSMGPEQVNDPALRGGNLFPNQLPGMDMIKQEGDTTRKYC
The inhibition is the drop in the measured response relative to a control, in per cent. In the case of `Cc1cc(C)n2c(Nc3ccc4c(c3)OCCO4)c(-c3cc4ccccc4o3)nc2n1`, the inhibition was -12.5% (inactive).

In the case of `C#CCN(C[C@@H]1[C@@H](OC(=O)Nc2cccs2)[C@@H](OC(=O)Nc2cccs2)Cn2c(=O)ccc(=O)n21)S(=O)(=O)c1ccc(C)cc1`, the inhibition was 88.2% (active).

For the molecule `CC1=C(CO)C(=O)OC([C@@H](C)C2CC[C@H]3C4C[C@H]5O[C@]56[C@@H](O)C=CC(=O)[C@]6(C)C4CC[C@]23C)C1` (some centres not stated), the inhibition is 41.6% (inactive).

With `COc1ccc(-c2cc(-c3nc4ccccn4c3NCc3ccccc3)ccc2OC)cc1`, the inhibition is 98.3% (active).

Take `CCN(CC)CCC(=O)N1C/C(=C/c2ccccc2)C(=O)/C(=C\c2ccccc2)C1`: the inhibition is 23.6% (inactive).

For `COc1ccc(-c2noc(CCCC(=O)NC3CCCC3)n2)cc1`, the inhibition was 53.7% (active).

On to `CNC(=O)c1cc(Oc2ccc(NC(=O)Nc3ccc(Cl)c(C(F)(F)F)c3)cc2)ccn1`, for which the inhibition was 58.7% (active).

For the origin of these results see PubChem BioAssay.
